High-throughput results deposited in PubChem BioAssay by National Center for Advancing Translational Sciences (NCATS).
RECQ1 inh = inhibitors of human RECQ1 DNA helicase | 240,000 tested, 0.54% active | P46063 | Potency, µM (series often up to 57.3 µM), usual class: inhibitors | RECQ1 DNA unwinding, red fluorescence kinetic read; also: nearly all actives have a fitted effect of over 30% in size
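RECQ1T1 50 nM; forked duplex (20 bp + 30-nt ss tails) 200 nM, ATP 2 mM final; pH 8.0, 2 mM MgCl2, 2.5 ug/ml poly(dI-dC); 15 min compound preincubation; discontinuous kinetic read over 2 h at RT.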
BLM helicase inh = blocks DNA unwinding by human BLM helicase; P54132; recombinant BLM DNA unwinding, fluorescence dequenching; Potency, µM (doses to about 56.1 µM), usual class: inhibitors; 350,000 tested, 0.2% active; AID 2528; also: nearly all actives have a fitted effect of over 35% in size
FEN1 inh = human FEN1 inhibition; P39748; Recombinant FEN1 flap cleavage, fluorescence, 15 min; AID 588795; 390,000 tested, 0.35% active; Potency, µM (highest dose often 114 µM), usual class: inhibitors; also: nearly all actives have a fitted effect of over 65% in size
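FEN1 at 10 nM, compound pretreatment for 15 min (room temperature), 50 nM final substrate to initiate; endpoint reads at 0 and 15 min; DMSO-only plates used as vehicle background.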
WRN helicase inh = inhibitors of human WRN helicase. Q14191. WRN helicase unwinding, fluorescent forked duplex, kinetic. Potency, µM (highest dose often 114 µM), most hits filed as inhibitors. 360,000 tested, 0.46% active; also: nearly all actives have a fitted effect of over 55% in size
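Screening of the MLSMR collection measured strand separation of a quenched forked DNA duplex (100 nM) by 20 nM WRN with 2 mM ATP, all final. Compounds were preincubated with enzyme 15 min at room temperature.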
APEX1 inh = inhibitors of human APE1 endonuclease; recombinant APE1, TAMRA/BHQ-2 abasic DNA cleavage fluorescence; P27695; Potency, µM (doses to about 65.8 µM), most hits filed as inhibitors; 350,000 tested, 0.35% active; AID 2517; also: nearly all actives have a fitted effect of over 55% in size
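Endonuclease cleavage of a quenched abasic-site DNA duplex (50 nM) by APE1 (0.75 nM) was tracked by TAMRA dequenching. Compounds were preincubated with enzyme 15 min at room temperature; data normalized to buffer-only and DMSO wells plus NSC13755 control.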
Hits are given with their value; n = inactive; u = inconclusive; x = no result given; ! = not confirmed by another sample; [ ] = another dose, or the depositor's remark. Hits are enriched below; roughly 0.87% of the tested compounds scored in any of these assays. Calls follow the shape of the dose curve; as a rule, active = well fitted curve in the direction sought with a large enough effect; inconclusive = small, poorly fitted or top-dose-only effect, or another doubt; inactive = no such curve, though single readings can be large; an effect the other way counts as inactive or inconclusive.

SMILES | RECQ1 inh | BLM helicase inh | FEN1 inh | WRN helicase inh | APEX1 inh
C=CCN1C(=O)/C(=C2/Sc3ccccc3N2CC)SC1=S | x | n | n | n | n
Cc1ccc(NC(=O)c2ccc(Cl)c(N3C(=O)C=CC3=O)c2)cc1 | n | n | n | 50µM | n
Cc1sc(-n2c(C)cc(/C=C3\SC(=S)NC3=O)c2C)c(C#N)c1C | 28µM | n | u | 56µM | n
Cc1cc(C(=O)N/N=C/c2c3ccccc3cc3ccccc23)n[nH]1 | x | n | n | u | n[12.4 µM]
O=S(=O)(c1ccc(NC(=S)N/N=C/c2ccc(O)c(O)c2)cc1)N1CCOCC1 | u | n | n | n | 13µM
COC(=O)C1=C(O)/C(=C\c2ccc(CNS(=O)(=O)c3ccc(Cl)cc3)o2)N=C1C | n | n | n | u | n
CCOc1ccc(NC(=O)CN2C(=O)C(c3ccccc3)=NC23CCC(C)CC3)cc1 (centres undefined) | x | n | n | x | x
COc1ccc(/C=C2/SC(=S)N(NS(=O)(=O)c3ccccc3)C2=O)cc1 | x | n | n | u | n
O=C1C(c2ccccc2)CN1Cc1ccccc1 (centres undefined) | x | x | x | n | x
Cc1cc(-c2ccc(N=Nc3c(S(=O)(=O)O)cc4cc(S(=O)(=O)O)cc(N)c4c3O)c(C)c2)ccc1N=Nc1c(S(=O)(=O)O)cc2cc(S(=O)(=O)O)cc(N)c2c1O | x | n | x | x | 0.47µM
C=CCn1c(SCC(=O)c2ccc(O)c(O)c2)nnc1-c1cccc(OC)c1 | x | x | n | u | n
COc1cc(N=c2ssnc2Cl)cc(OC)c1OC | n | n | n | 56.2µM | n
COc1cc2c(NC3CCN(C)CC3)nc(N3CCCN(C)CC3)nc2cc1OCCN(C)C | x | x | 25.1µM | x | x
O=C(c1cc(O)c(O)c([N+](=O)[O-])c1)c1ccccc1F | 2.2µM | x | n | u | n
COc1cc2c(NC3CCN(C)CC3)nc(N3CCCN(C)CC3)nc2cc1OCC1CCNCC1 | x | x | 10µM | x | x
CC(C)(C)n1ncc2c(=O)n(Cc3ccc(C#N)cc3F)cnc21 | x | x | n | x | n
O=c1[nH]c2cc3c(cc2cc1CN(Cc1cccnc1)Cc1nnnn1Cc1ccco1)OCCO3 | u | u | u | 56µM | u
COc1ccc(S(=O)(=O)Nc2ccc(O)c3ccccc23)cc1 | n | n | u | 79µM | n
NC(=O)C(=O)N/N=C/c1c2ccccc2cc2ccccc12 | x | n | 25.1µM | n[11.6 µM] | n
CCc1ccccc1NC(=O)CSc1nc2c(oc3ccccc32)c(=O)n1-c1ccccc1 | x | n | n | x | x
CCOc1ccc2c(c1)c(=O)c(C(=O)c1ccc(CC)cc1)cn2CC(=O)Nc1ccc2c(c1)OCCO2 | x | n | n | x | x
Cc1ccc(S(=O)(=O)NNc2ccccc2)c(C)c1 | n | n | n | 50µM | n
O=C(C#Cc1ccccc1)c1cccc([N+](=O)[O-])c1 | n | n | n | 18µM | n
O=C(CCN1C(=O)/C(=C/c2ccc(Cl)cc2)SC1=S)Nc1cccc(C(=O)O)c1 | x | u | u | 56µM | u
O=C(OC[C@H]1O[C@](O)(COC(=O)c2cccnc2)[C@@H](OC(=O)c2cccnc2)[C@@H]1OC(=O)c1cccnc1)c1cccnc1 | x | x | x | x | n
SMILES | RECQ1 inh | BLM helicase inh | FEN1 inh | WRN helicase inh | APEX1 inh
CC(C)CCCCCCNC(=S)Nc1ccc(S(=O)(=O)N2CCOCC2)cc1 | 40µM | n | u | n | u
CC(=O)OCCn1c2nc(=O)[nH]c(=O)c-2nc2cc(C)c(C)cc21 | n | n | n | n | n
COc1cc(C(=O)NCC(c2cccs2)S(=O)(=O)c2ccc(F)cc2)cc(OC)c1OC (centres undefined) | x | n | n | x | x
CCC(=O)N(CCC(c1ccccc1)c1ccco1)Cc1cccs1 (centres undefined) | n | n | n | n | n
CC(C)Oc1ccc(CNC(=O)Nc2ccc3c(c2)N(C)C(=O)c2ccccc2S3)cc1 | x | n | n | x | x
CCOc1ccc(/C=C2/SC(=S)N(C(C(=O)O)c3ccccc3)C2=O)cc1OCC (centres undefined) | 22µM | n | n | n | n
O=c1c2oc3ccccc3c2n(Cc2cccc(C(F)(F)F)c2)c(=O)n1Cc1ccc2c(c1)OCO2 | x | n | n | x | x
O=c1cc(-c2ccsc2)oc2cc(-c3ccc4c(c3)OCO4)ccc12 | x | x | n | 25µM | n
Cc1ccc(S(=O)(=O)Nc2ccc(O)c3ccccc23)c(C)c1 | x | n | u | 50µM | n
CCOC(=O)c1[nH]c(C)c(CCC(=O)Nc2ccccc2C(=O)OC)c1C | x | n | n | x | x
O=C(Nc1ccc(S(=O)(=O)Nc2nccs2)cc1)c1nn(-c2ccccc2)ccc1=O | x | u | n | 79µM | u
Cc1ccc(S(=O)(=O)SCCCSS(=O)(=O)c2ccc(C)cc2)cc1 | x | x | n | 50µM | x
COc1cc2c(NC3CCN(C)CC3)nc(N3CCCN(C)CC3)nc2cc1OCCCCCN(C)C | x | x | 22.4µM | x | x
COc1ccc(CNc2ncnc3cc(Cl)ccc23)cc1OC | n | n | n | n | n
O=C1/C(=C\c2ccc(O)c(O)c2)SC(=S)N1Cc1ccccc1 | x | n | u | 11µM | n
O=C1CC(c2ccco2)CC(O)=C1C=NCC1CCNCC1 (centres undefined) | n | n | n | n | 31.6µM
CN(C)c1oc(-c2cccc3ccccc23)nc1C#N | x | x | x | x | n
O=C(Cc1cccs1)N[C@@H]1C(=O)N2C(C(=O)[O-])=C(C[n+]3ccccc3)CS[C@H]12 | x | x | x | x | 28µM
CCOc1cc(/C=C2/C(=O)N(c3ccccc3)N=C2C)ccc1OC(=O)c1ccco1 | n | n | n | u | n
O=[N+]([O-])c1ccc(N=Nc2ccc(O)cc2O)cc1 | n | n | n | n | n
CN(C(=O)c1nn(C)c2c1COc1ccccc1-2)c1cccc(C(F)(F)F)c1 | x | n | n | x | x
O=C(O)c1cc(N2C(=O)C=CC2=O)cc(N2C(=O)C=CC2=O)c1 | x | x | 10µM | 8.9µM | x
O=C(/C=C/c1ccco1)Nc1nc(-c2ccccn2)cs1 | n | n | 18µM | u | n
CCn1cc(C(=O)N2CCN(c3cccc(C)c3C)CC2)c2cc(OC)c(OC)cc2c1=O | x | n | n | x | x
Cc1c(C(=O)NCc2cccc(Br)c2)oc2ccc3c(c12)C(=O)CC(C)(C)O3 | x | n | 89µM | x | x
O=C(C[n+]1csc2ccccc21)c1ccc(O)c(O)c1 | x | x | 50µM | x | x
